From paper PMC7862700, “An all-to-all approach to the identification of sequence-specific readers for epigenetic DNA modifications on cytosine”

Assays:
Experiment in all cases: DAPPL (digital affinity profiling via proximity ligation, sequencing); 10 mM Tris-HCl pH 7.5, 50 mM NaCl, 1 mM DTT, 4% glycerol, room temperature, 30 min; GST-TFs on glutathione beads, 16-mer random dsDNA library, 0.1% formaldehyde crosslink after washing; high values mean tight binding
Conditions in all cases: protein: recombinant; tags: N-terminal GST; dsDNA, one strand shown
ERF = biological target: T1, ERF (Homo sapiens, UniProt P50548 1-548)
T1 sequence: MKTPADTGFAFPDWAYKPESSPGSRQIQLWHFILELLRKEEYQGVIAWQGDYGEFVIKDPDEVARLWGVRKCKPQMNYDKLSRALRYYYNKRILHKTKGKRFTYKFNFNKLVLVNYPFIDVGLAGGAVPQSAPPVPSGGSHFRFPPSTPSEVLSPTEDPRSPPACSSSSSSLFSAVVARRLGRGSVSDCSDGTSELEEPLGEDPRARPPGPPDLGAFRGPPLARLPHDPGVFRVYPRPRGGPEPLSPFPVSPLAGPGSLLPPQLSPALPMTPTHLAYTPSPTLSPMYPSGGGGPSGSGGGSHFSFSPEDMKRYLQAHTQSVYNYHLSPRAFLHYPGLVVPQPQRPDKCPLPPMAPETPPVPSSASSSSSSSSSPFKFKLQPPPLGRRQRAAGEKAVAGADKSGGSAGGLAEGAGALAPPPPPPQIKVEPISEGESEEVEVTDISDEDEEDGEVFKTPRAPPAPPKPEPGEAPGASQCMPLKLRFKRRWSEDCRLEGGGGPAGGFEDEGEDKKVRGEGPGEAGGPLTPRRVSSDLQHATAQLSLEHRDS
How it was run: (§1)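 Binding signal is given per hexamer as its read frequency for a factor divided by its frequency in the tag-only sample. GST-fused human transcription factors were expressed in yeast, captured on glutathione beads, barcoded with DNA and pooled with that sample, then incubated with 200 nmole of a 16-mer random double-stranded DNA library in Tris/NaCl/DTT/glycerol buffer for 30 min at room temperature. The pools were then washed, crosslinked, proximity-ligated, amplified by PCR and sequenced on an Illumina NextSeq500.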

ETV3L = biological target: T2, ETV3L (Homo sapiens, UniProt Q6ZN32 1-361)
T2 sequence: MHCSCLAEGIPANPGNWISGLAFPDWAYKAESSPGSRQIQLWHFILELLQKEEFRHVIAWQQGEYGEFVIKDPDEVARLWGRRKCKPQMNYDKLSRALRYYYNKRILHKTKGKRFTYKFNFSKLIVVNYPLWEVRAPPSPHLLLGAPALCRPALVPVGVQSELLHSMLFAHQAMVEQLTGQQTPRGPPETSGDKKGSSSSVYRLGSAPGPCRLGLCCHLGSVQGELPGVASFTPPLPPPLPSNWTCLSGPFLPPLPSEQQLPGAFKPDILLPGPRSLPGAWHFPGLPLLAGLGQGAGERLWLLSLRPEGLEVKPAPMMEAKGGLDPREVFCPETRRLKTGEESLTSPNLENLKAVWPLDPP
How it was run: as §1

ETS2 = biological target: T3, ETS2 (Homo sapiens, UniProt P15036 1-469)
T3 sequence: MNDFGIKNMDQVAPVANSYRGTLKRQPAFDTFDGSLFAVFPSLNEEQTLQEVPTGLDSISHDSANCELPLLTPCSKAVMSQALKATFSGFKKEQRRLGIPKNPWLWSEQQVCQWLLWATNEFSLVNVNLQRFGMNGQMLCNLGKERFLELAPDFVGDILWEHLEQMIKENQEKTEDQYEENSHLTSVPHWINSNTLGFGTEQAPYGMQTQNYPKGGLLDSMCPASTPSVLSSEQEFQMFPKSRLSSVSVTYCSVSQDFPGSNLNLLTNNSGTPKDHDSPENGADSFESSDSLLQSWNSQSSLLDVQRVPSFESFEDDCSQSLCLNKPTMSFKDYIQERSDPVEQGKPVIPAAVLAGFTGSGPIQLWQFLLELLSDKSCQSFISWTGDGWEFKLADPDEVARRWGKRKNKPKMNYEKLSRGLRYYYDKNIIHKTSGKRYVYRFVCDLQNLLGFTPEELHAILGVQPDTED
How it was run: as §1

SPDEF = biological target: T4, SPDEF (Homo sapiens, UniProt O95238 1-335)
T4 sequence: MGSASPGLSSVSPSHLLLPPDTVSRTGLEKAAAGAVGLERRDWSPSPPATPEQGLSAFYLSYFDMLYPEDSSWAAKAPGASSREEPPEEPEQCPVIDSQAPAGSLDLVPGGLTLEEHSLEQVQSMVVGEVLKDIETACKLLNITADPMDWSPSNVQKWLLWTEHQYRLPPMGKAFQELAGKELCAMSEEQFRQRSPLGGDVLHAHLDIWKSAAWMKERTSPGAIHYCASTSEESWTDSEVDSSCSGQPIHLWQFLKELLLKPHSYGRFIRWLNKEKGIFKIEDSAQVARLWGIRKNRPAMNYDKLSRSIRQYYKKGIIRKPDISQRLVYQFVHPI
How it was run: as §1

ETV7 = biological target: T5, ETV7 (Homo sapiens, UniProt Q9Y603 1-341)
T5 sequence: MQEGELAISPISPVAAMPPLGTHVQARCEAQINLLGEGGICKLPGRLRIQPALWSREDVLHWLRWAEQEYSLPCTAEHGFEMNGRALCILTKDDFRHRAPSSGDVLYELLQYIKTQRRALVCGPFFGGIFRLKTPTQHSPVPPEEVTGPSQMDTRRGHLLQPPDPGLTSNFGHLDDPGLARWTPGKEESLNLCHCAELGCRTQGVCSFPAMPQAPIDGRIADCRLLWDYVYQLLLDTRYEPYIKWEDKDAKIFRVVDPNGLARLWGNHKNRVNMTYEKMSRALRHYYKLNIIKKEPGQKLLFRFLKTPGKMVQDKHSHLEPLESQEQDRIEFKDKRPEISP
How it was run: as §1

ELF5 = biological target: T6, ELF5 (Homo sapiens, UniProt Q9UKW6-2 1-255)
T6 sequence: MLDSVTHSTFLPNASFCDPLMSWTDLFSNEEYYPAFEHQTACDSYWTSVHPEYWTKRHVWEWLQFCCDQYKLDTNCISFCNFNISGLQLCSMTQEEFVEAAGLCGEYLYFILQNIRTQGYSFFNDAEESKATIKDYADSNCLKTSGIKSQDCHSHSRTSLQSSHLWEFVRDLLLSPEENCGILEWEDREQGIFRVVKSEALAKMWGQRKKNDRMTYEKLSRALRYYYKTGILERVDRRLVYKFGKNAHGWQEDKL
How it was run: as §1

ETV3 = biological target: T7, ETV3 (Homo sapiens, UniProt P41162-2 1-143)
T7 sequence: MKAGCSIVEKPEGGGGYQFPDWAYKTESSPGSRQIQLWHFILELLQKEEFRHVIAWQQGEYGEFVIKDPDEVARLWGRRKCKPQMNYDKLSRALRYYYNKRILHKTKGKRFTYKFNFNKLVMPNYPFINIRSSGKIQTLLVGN
How it was run: as §1

ETV6 = ETV6 (Homo sapiens, UniProt P41212 1-452)
How it was run: as §1

ETV6, sequence (P41212 whole entry): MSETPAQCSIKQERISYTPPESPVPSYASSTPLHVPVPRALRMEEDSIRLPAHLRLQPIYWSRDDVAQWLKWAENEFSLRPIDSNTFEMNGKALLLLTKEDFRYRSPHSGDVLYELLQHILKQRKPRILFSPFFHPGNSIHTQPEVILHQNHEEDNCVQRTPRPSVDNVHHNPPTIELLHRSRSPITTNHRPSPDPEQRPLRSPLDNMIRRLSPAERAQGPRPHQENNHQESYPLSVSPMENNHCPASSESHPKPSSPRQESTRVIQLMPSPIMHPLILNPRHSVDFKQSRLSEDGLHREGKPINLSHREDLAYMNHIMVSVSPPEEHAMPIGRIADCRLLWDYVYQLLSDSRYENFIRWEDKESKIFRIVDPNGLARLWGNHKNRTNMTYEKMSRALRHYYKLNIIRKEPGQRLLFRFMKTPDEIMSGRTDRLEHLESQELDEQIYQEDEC

Sequence | binding signal (ERF) | binding signal (ETV3L) | binding signal (ETS2) | binding signal (SPDEF) | binding signal (ETV7) | binding signal (ELF5) | binding signal (ETV3) | binding signal (ETV6)
TTTACA | 1.28 fold enrichment (6-mer frequency, TF over GST control) | 1.23 fold enrichment (6-mer frequency, TF over GST control) | 1.25 fold enrichment (6-mer frequency, TF over GST control) | 1.15 fold enrichment (6-mer frequency, TF over GST control) | 1.22 fold enrichment (6-mer frequency, TF over GST control) | 1.22 fold enrichment (6-mer frequency, TF over GST control) | 1.22 fold enrichment (6-mer frequency, TF over GST control) | 1.17 fold enrichment (6-mer frequency, TF over GST control)
ATTCTG | 1.38 fold enrichment (6-mer frequency, TF over GST control) | 1.28 fold enrichment (6-mer frequency, TF over GST control) | 1.31 fold enrichment (6-mer frequency, TF over GST control) | 1.27 fold enrichment (6-mer frequency, TF over GST control) | 1.23 fold enrichment (6-mer frequency, TF over GST control) | 1.21 fold enrichment (6-mer frequency, TF over GST control) | 1.26 fold enrichment (6-mer frequency, TF over GST control) | 1.43 fold enrichment (6-mer frequency, TF over GST control)
AACTCG | 1.44 fold enrichment (6-mer frequency, TF over GST control) | 1.43 fold enrichment (6-mer frequency, TF over GST control) | 1.31 fold enrichment (6-mer frequency, TF over GST control) | 1.31 fold enrichment (6-mer frequency, TF over GST control) | 1.33 fold enrichment (6-mer frequency, TF over GST control) | 1.35 fold enrichment (6-mer frequency, TF over GST control) | 1.4 fold enrichment (6-mer frequency, TF over GST control) | 1.33 fold enrichment (6-mer frequency, TF over GST control)
CTTCCA | 1.55 fold enrichment (6-mer frequency, TF over GST control) | 1.52 fold enrichment (6-mer frequency, TF over GST control) | 1.45 fold enrichment (6-mer frequency, TF over GST control) | 1.45 fold enrichment (6-mer frequency, TF over GST control) | 1.36 fold enrichment (6-mer frequency, TF over GST control) | 1.64 fold enrichment (6-mer frequency, TF over GST control) | 1.41 fold enrichment (6-mer frequency, TF over GST control) | 1.76 fold enrichment (6-mer frequency, TF over GST control)
ACTGCT | 1.27 fold enrichment (6-mer frequency, TF over GST control) | 1.41 fold enrichment (6-mer frequency, TF over GST control) | 1.38 fold enrichment (6-mer frequency, TF over GST control) | 1.26 fold enrichment (6-mer frequency, TF over GST control) | 1.4 fold enrichment (6-mer frequency, TF over GST control) | 1.33 fold enrichment (6-mer frequency, TF over GST control) | 1.42 fold enrichment (6-mer frequency, TF over GST control) | 1.33 fold enrichment (6-mer frequency, TF over GST control)
ATACAC | 1.32 fold enrichment (6-mer frequency, TF over GST control) | 1.18 fold enrichment (6-mer frequency, TF over GST control) | 1.16 fold enrichment (6-mer frequency, TF over GST control) | 1.28 fold enrichment (6-mer frequency, TF over GST control) | 1.21 fold enrichment (6-mer frequency, TF over GST control) | 1.15 fold enrichment (6-mer frequency, TF over GST control) | 1.17 fold enrichment (6-mer frequency, TF over GST control) | 1.12 fold enrichment (6-mer frequency, TF over GST control)
TGCTAT | 1.33 fold enrichment (6-mer frequency, TF over GST control) | 1.4 fold enrichment (6-mer frequency, TF over GST control) | 1.52 fold enrichment (6-mer frequency, TF over GST control) | 1.48 fold enrichment (6-mer frequency, TF over GST control) | 1.43 fold enrichment (6-mer frequency, TF over GST control) | 1.33 fold enrichment (6-mer frequency, TF over GST control) | 1.45 fold enrichment (6-mer frequency, TF over GST control) | 1.38 fold enrichment (6-mer frequency, TF over GST control)
TTCGTT | 1.37 fold enrichment (6-mer frequency, TF over GST control) | 1.37 fold enrichment (6-mer frequency, TF over GST control) | 1.3 fold enrichment (6-mer frequency, TF over GST control) | 1.39 fold enrichment (6-mer frequency, TF over GST control) | 1.55 fold enrichment (6-mer frequency, TF over GST control) | 1.32 fold enrichment (6-mer frequency, TF over GST control) | 1.3 fold enrichment (6-mer frequency, TF over GST control) | 1.29 fold enrichment (6-mer frequency, TF over GST control)
CTGTCT | 1.37 fold enrichment (6-mer frequency, TF over GST control) | 1.37 fold enrichment (6-mer frequency, TF over GST control) | 1.4 fold enrichment (6-mer frequency, TF over GST control) | 1.44 fold enrichment (6-mer frequency, TF over GST control) | 1.53 fold enrichment (6-mer frequency, TF over GST control) | 1.28 fold enrichment (6-mer frequency, TF over GST control) | 1.45 fold enrichment (6-mer frequency, TF over GST control) | 1.32 fold enrichment (6-mer frequency, TF over GST control)
